Source: PubChem
This is a sample that favours compounds with a hit; in the whole collection about 3.6% have one here.
D1 ag: Allosteric Agonists of the Human D1 Dopamine Receptor: qHTS | HEK293 T-REx D1 cells, calcium flux, agonist mode | activation, % at 2 µM | 360,000 tested, 1% active
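Tetracycline-induced HEK293 TREx D1 cells, force-coupled to calcium signalling, were dye-loaded with a no-wash calcium kit. Compound was pin-added after a 10 s baseline. Fluorescence was read kinetically at 1 cycle/s for 180 s, with calcium rises flagged as agonism.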
LDHA block: qHTS assay for inhibitors of human lactate dehydrogenase; 480,000 tested, 0.15% active; activity change, % (values are at about 110 or 230 µM); purified LDHA, NADH/diaphorase-resazurin fluorescence; hits give low values; AID 1347041, 2019; in the data active means activity change below about -30%
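Human LDH5 (2 nM) was incubated with 0.06 mM NADH and 0.2 mM pyruvate for 5 min at room temperature in Tris pH 7.4. Remaining NADH was coupled through diaphorase/resazurin, and resorufin fluorescence was read at 0 and 20 min.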
D1 potentiator: Potentiators of Human D1 Dopamine Receptor: qHTS; potentiation, % at 10 µM; D(1A) dopamine receptor (Homo sapiens), P21728; HEK293 TREx D1 cells, calcium flux, dopamine EC20 potentiation; 360,000 tested, 0.036% active; in the data active means potentiation above about 30%
D1 antag: Antagonist of Human D 1 Dopamine Receptor: qHTS. HEK293 TREx D1 cells, calcium flux, dopamine EC80; hits give low values. 360,000 tested, 3.2% active. D(1A) dopamine receptor (Homo sapiens), P21728. activity change, negative = inhibition, % at 10 µM; in the data active means activity change below about -30%
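HEK293 T-REx cells expressing inducible, force-coupled D1 receptor; no-wash Ca dye, 30–90 min RT. Cmpd → 180 s read at 1 Hz → EC80 DA → 180 s read.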
TRHR enhancer: qHTS for Small Molecule Agonists and Allosteric Enhancers of Human TRH Receptor: Primary Screen for Enhancers; enhancement, % at 2 µM; AID 493056, 2011; Thyrotropin-releasing hormone receptor (Homo sapiens), P34981; TRHR cells, fluo-8 calcium fluorescence, EC20 TRH enhancement; 360,000 tested, 0.66% active; in the data active means enhancement above about 30%
Target sequence (P34981 whole entry, looked up): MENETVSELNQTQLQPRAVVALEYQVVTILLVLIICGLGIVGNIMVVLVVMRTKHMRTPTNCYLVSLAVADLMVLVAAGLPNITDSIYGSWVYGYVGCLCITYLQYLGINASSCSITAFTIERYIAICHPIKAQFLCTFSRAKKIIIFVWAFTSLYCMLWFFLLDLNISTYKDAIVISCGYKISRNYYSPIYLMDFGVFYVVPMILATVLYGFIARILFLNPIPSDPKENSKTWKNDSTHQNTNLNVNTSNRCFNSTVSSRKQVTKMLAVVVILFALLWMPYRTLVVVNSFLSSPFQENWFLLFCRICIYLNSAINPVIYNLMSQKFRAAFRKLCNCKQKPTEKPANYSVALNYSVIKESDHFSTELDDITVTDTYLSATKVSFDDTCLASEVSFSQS
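TRHR-expressing cells loaded with fluo-8 calcium dye were read kinetically (ex 480/em 530) during compound addition, then stimulated with an EC20 of TRH (10 nM final). Enhancement of the Gq-mediated intracellular calcium response was scored.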
TRHR ag: qHTS for Small Molecule Agonists and Allosteric Enhancers of Human TRH Receptor: Primary Screen for Agonists. Thyrotropin-releasing hormone receptor (Homo sapiens), P34981. activation, % at 2 µM. 360,000 tested, 0.18% active. TRHR cells, calcium flux fluo-8, FDSS agonist mode
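TRHR-expressing cells, plated overnight in medium with 10% serum, were loaded with fluo-8 calcium dye at room temperature. After a 10 s baseline, library compound was pin-added and calcium release was recorded kinetically (ex 480/em 530) as agonist response.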
Each line names hits and unclear results; the compound was inactive in the other large screens; ! = a repeat was not active. Unless noted, no stated cut-off is given here; in the data, active means activation above about 30%; inactive means the rest.

Cc1cc(C)nc(/N=C(\N)Nc2ccc([N+](=O)[O-])cc2)n1	none
CCOc1ccc(CN2CCN(Cc3[nH]c4ccccc4c3C)CC2CCO)cc1 (stereo not given)	D1 ag 48
Cc1ccc(C)c(OCCC(=O)OCC(=O)NC(=O)NC2CCCC2)c1	D1 antag -36
CCC(=O)Nc1ccc2nc3c(=O)n(C)c(=O)n(C)c3nc2c1	none
CCCn1c(=N)n(CC(=O)C(C)(C)C)c2ccccc21	TRHR enhancer 31
O=C(NNS(=O)(=O)c1ccccc1[N+](=O)[O-])c1cccs1	none (no result: D1 ag, D1 potentiator, D1 antag, TRHR enhancer, TRHR ag)
CN(CC1COc2ccccc2O1)S(=O)(=O)N1CCOCC1 (stereo not given)	none (no result: D1 ag, D1 potentiator, D1 antag, TRHR enhancer, TRHR ag)
O=C(OCc1cccc(Cl)c1)c1ccc(O)cc1	none (no result: D1 ag, D1 potentiator, D1 antag, TRHR enhancer, TRHR ag)
O=C(CSc1nnnn1-c1ccccc1)Nc1ncc(Cc2ccccc2Cl)s1	none
COC(=O)CN(c1cc(C(F)(F)F)ccc1Cl)S(C)(=O)=O	D1 antag -39
CCn1cc(C(=O)N(C)c2cc(C)ccc2OC)c2cc(OC)c(OC)cc2c1=O	none
O=C(c1cccc(S(=O)(=O)N2CCOCC2)c1)N(CCO)Cc1ccccc1	D1 antag -33
Cc1cccc(C)c1OCCOCCN1CCN(C)CC1	LDHA block -43!
CC(NC(=O)/C(C#N)=C\c1ccccc1)C12CC3CC(CC(C3)C1)C2 (stereo not given)	none (no result: D1 ag, D1 potentiator, D1 antag, TRHR enhancer, TRHR ag)
Cc1cccc(NC(=O)CSc2nc3c([nH]c4ccccc43)c(=O)n2-c2ccc(F)cc2)c1C	D1 antag -33
COc1ccc(C(=O)NCCNc2ccc([N+](=O)[O-])cc2)cc1	none (no result: D1 antag)
CC(=O)NS(=O)(=O)c1ccc(N=NN2CCOCC2)cc1	D1 antag -57
CCN(CC)S(=O)(=O)c1cccc(C(=O)OCc2nc3ccccc3o2)c1	none (no result: D1 ag, D1 potentiator, D1 antag, TRHR enhancer, TRHR ag)
CCOCc1ccc(CNC(=O)c2nccnc2N)cc1	none (no result: D1 ag, D1 potentiator, D1 antag, TRHR enhancer, TRHR ag)
CCN(CC1COc2ccccc2O1)S(=O)(=O)c1ccc(C)cc1 (stereo not given)	D1 antag -33
Cc1cc(C)cc(NC(=O)c2ccc(CSc3nnc(C)s3)cc2)c1	none
O=C(Nc1nc(-c2ccc(F)c(F)c2)cs1)c1cc(=O)c2ccccc2o1	none (no result: D1 ag, D1 potentiator, D1 antag, TRHR enhancer, TRHR ag)
CCc1nnc(NS(=O)(=O)c2ccc(NC(=S)NC(=O)c3ccccc3)cc2)s1	none
CC1=Nc2cc(C(=O)N3CCCC3)ccc2Sc2ccc(C)cc21	none
CCOC(=O)C1=C(COC(=O)/C=C/c2cc(OC)c(OC)c(OC)c2)NC(=O)NC1C (stereo not given)	D1 antag -39
CN(Cc1ccccc1F)C(=O)CN1CCN(S(=O)(=O)c2ccc3c(c2)OCCCO3)CC1	D1 antag -31
CCCn1c(SCC(=O)Nc2ccc(OC)cc2[N+](=O)[O-])n[nH]c1=O	D1 antag -46
CCOc1ccc(C(C)=O)cc1COc1ccc2c(C)cc(=O)oc2c1	none (no result: D1 ag, D1 potentiator, D1 antag, TRHR enhancer, TRHR ag)
O=C(COC(=O)COc1ccc(Cl)cc1)NC1CCCC1	D1 antag -33
Nc1cc(N)nc(CS)n1	D1 antag -54
COc1ccc(-c2nc3ccccc3s2)cc1NC(=O)c1cccc(F)c1	D1 antag -30
CCOC(=O)/C(C#N)=C/c1ccc(OCC(=O)N2CCOCC2)cc1	none (no result: D1 ag, D1 potentiator, D1 antag, TRHR enhancer, TRHR ag)
O=C(NC1CCCc2ccccc21)c1cc(-c2ccncc2)nc2ccc(Cl)cc12 (stereo not given)	none (no result: D1 ag, D1 potentiator, D1 antag, TRHR enhancer, TRHR ag)
Cc1ccc2occ(CC(=O)Nc3ccc(Cl)c(C(F)(F)F)c3)c2c1	D1 antag -31
O=C(N/N=C1/CCSC1)c1cc(Br)ccc1O	D1 antag -40
C=C1CC[C@@H]2[C@](C)(CO)[C@H](O)CC[C@@]2(C)[C@@H]1/C=C/C1=CCOC1=O	none
CN(CC(=O)Nc1ccc(OC(F)(F)F)cc1)C(=O)/C=C/c1ccco1	none (no result: D1 ag, D1 potentiator, D1 antag, TRHR enhancer, TRHR ag)
Cc1ccc(CN2C(=O)c3ccccc3Sc3ccc(C(=O)NCCCN4CCOCC4)cc32)cc1	D1 ag 43!
